An excerpt weighted towards active compounds, which were near 4% of everything screened.
Beta apoptosis – blocks beta cell apoptosis. INS-1E cytokine-induced death, ATP luminescence, 48 h; percent of positive-control rescue, neutral wells zero. protection from apoptosis, % (concentration not given with the values). actives 0.8% (n = 300,000);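 active = Every replicate reaches about 75%, or at least half do and their mean reaches it too, limit read from the data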;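 also: 0% = cytokine-treated negative control wells and 100% = positive control rescue; higher means more ATP so stronger rescue from cytokine killing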
Jurkat NFkB inh – inhibitors of the PMA/ionomycin-induced NF-kB reporter in Jurkat cells; PMA/ionomycin-induced NF-kB luciferase reporter, luminescence; inhibition, % at 4 µM; actives 0.53% (n = 330,000); AID 435003; in the data active = inhibition above about 50%
Mdm2-MdmX inh – disrupts the human Mdm2-MdmX interaction; O15151+Q00987; SaOS-2 split-luciferase Mdm2/MdmX complementation, luminescence; inhibition, % at 8 µM; actives 3% (n = 330,000); AID 485346;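 active = inhibition of at least 50% at 8 µM in the primary screen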
Gli-Sufu block – Gli-Sufu pathway antagonism; actives 0.74% (n = 340,000); Sufu-KO-LIGHT fibroblasts, Gli luciferase reporter luminescence; inhibition, % at 5 µM;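 active = inhibition above about 55%, limit read from the data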;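 also: 0% = DMSO-treated cells and 100% = wells with medium but no cells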
697 NFkB inh – lowers PMA/ionomycin-induced NF-kB signal in 697 B cells; 697 B-cell NF-kB luciferase reporter, 16 h; inhibition, % at 4 µM; actives 0.33% (n = 330,000); AID 435022; in the data active = inhibition above about 35%
Jurkat NFkB conf – inhibitors of the PMA/ionomycin-induced NF-kB reporter in Jurkat cells, retest; shares compounds with Jurkat NFkB inh; Jurkat NF-kB luciferase, 16 h; inhibition, % at 4 µM; actives 27% (n = 2,700); AID 435020;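 active = inhibition reaching about 45% at 4 µM in either replicate, limit read from the data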;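 also: plate controls were PMA/ionomycin stimulated DMSO wells for no effect and unstimulated DMSO wells for full effect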
697 NFkB conf – lowers PMA/ionomycin-induced NF-kB signal in 697 B cells; shares compounds with 697 NFkB inh; 697 B-cell NF-kB luciferase, 16 h; inhibition, % at 4 µM; actives 35% (n = 2,000); in the data active = inhibition mostly above about 28%, no sharp cut-off; inactive = mostly below about 22%
Mdm2-MdmX conf – confirmation of human Mdm2/MdmX interaction inhibitors. inhibition, % at 8 µM. AID 489028. Mdm2-MdmX binding, luminescent assay. shares compounds with Mdm2-MdmX inh. actives 55% (n = 10,000); in the data active = inhibition above about 40%
FLuc counter – inhibits full-length luciferase, flagging false Mdm2/MdmX hits. shares compounds with Mdm2-MdmX inh. inhibition, % at 8 µM. SaOS-2 full-length luciferase counterscreen, luminescence. AID 504607. actives 77% (n = 6,200);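 active = mean inhibition at 8 µM reaching about 37%, which flags the compound as non-specific, limit read from the data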;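 also: p53-null SaOS-2 cells with luciferase driven by a doxycycline-inducible promoter; compound on cells about two nights before reading with doxycycline added after day one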
* hit, by the source's call.

What do the screens show for `Nc1nc(Cl)nc2c1ncn2C1CC(O)C(CO)O1` (configuration not stated)?
Beta apoptosis: 36; Jurkat NFkB inh: 51*; Mdm2-MdmX inh: 81*; 697 NFkB inh: 65*; Jurkat NFkB conf: 50*; 697 NFkB conf: 68*; Mdm2-MdmX conf: 77*; FLuc counter: 26

What do the screens show for `COc1ccc(NC(=O)CN2CCC(C(N)=O)(N3CCCCC3)CC2)c(OC)c1`?
Beta apoptosis: -3; Jurkat NFkB inh: 7; Mdm2-MdmX inh: 6; Gli-Sufu block: 1; 697 NFkB inh: 12

How did Cc1ccc(/C=N/NC(=O)c2c(C)nc3ccc(Br)cn23)cc1 do in these assays?
Beta apoptosis: -6; Jurkat NFkB inh: 50*; Mdm2-MdmX inh: 50*; Gli-Sufu block: 45; 697 NFkB inh: 10; Jurkat NFkB conf: 53*; Mdm2-MdmX conf: 55*; FLuc counter: 53*

What do the screens show for `Cc1cc(C)nc(/N=C(\N)Nc2ccc(OCCC(C)C)cc2)n1`?
Beta apoptosis: 52; Jurkat NFkB inh: 61*; Mdm2-MdmX inh: 66*; Gli-Sufu block: 26; 697 NFkB inh: -26; Jurkat NFkB conf: 25; Mdm2-MdmX conf: 49*; FLuc counter: 53*

How did Cc1cc(-c2ccccc2)n2ncc(-c3ccccc3)c2n1 do in these assays?
Beta apoptosis: 7; Jurkat NFkB inh: -202; Mdm2-MdmX inh: 6; Gli-Sufu block: -36; 697 NFkB inh: inactive; Jurkat NFkB conf: -91; 697 NFkB conf: inactive

How did CCOc1ccccc1C1CC(=O)Nc2cc(C)c(C)cc21 (configuration not stated) do in these assays?
Beta apoptosis: 8; Jurkat NFkB inh: 52*; Mdm2-MdmX inh: 57*; Gli-Sufu block: -1; 697 NFkB inh: -53; Jurkat NFkB conf: 38; Mdm2-MdmX conf: 59*; FLuc counter: 54*

Results for COc1ccccc1-n1cnc2cc(NCc3cccs3)ccc21 ?
Beta apoptosis: 14; Jurkat NFkB inh: 51*; Mdm2-MdmX inh: 51*; Gli-Sufu block: 44; 697 NFkB inh: -83; Jurkat NFkB conf: 19; Mdm2-MdmX conf: 55*; FLuc counter: 80*

What do the screens show for `Cc1cc2c(cc1C)C(c1ccccc1OC(C)C)CC(=O)N2` (configuration not stated)?
Beta apoptosis: 41; Jurkat NFkB inh: 52*; Mdm2-MdmX inh: 57*; Gli-Sufu block: 2; 697 NFkB inh: -76; Jurkat NFkB conf: 36; Mdm2-MdmX conf: 55*; FLuc counter: 43*

Results for O=[N+]([O-])c1ccccc1COc1ccc(Cl)c2cccnc12 ?
Beta apoptosis: 0; Jurkat NFkB inh: -76; Mdm2-MdmX inh: -67; Gli-Sufu block: -80; 697 NFkB inh: -306; 697 NFkB conf: -312

How did O=C(Nc1ccc2nsnc2c1)c1ccc2c(c1)OCO2 do in these assays?
Beta apoptosis: 11; Jurkat NFkB inh: -166; Mdm2-MdmX inh: -98; Gli-Sufu block: -86; 697 NFkB inh: -159; Jurkat NFkB conf: -72

Results for CCCNC(=O)c1ccc(-c2nc3ccccc3s2)s1 ?
Beta apoptosis: 9; Jurkat NFkB inh: -161; Mdm2-MdmX inh: -96; Gli-Sufu block: 10; 697 NFkB inh: -58; Jurkat NFkB conf: -95

What do the screens show for `CCC(C)Sc1ccc(-c2nc3ccccn3c2NCc2ccccc2)cc1OC` (configuration not stated)?
Beta apoptosis: 8; Jurkat NFkB inh: -17; Mdm2-MdmX inh: 23; Gli-Sufu block: -12; 697 NFkB inh: 1

What do the screens show for `Cc1ccc2c(c1)Oc1ccc(NC(=O)CCl)cc1C(=O)N2`?
Beta apoptosis: 9; Jurkat NFkB inh: 64*; Mdm2-MdmX inh: 92*; Gli-Sufu block: 23; 697 NFkB inh: 17; Jurkat NFkB conf: 51*; Mdm2-MdmX conf: 87*; FLuc counter: 54*

How did CCCN(CCC)c1ncnc2c1cnn2-c1ccc(OC)cc1 do in these assays?
Beta apoptosis: 0; Jurkat NFkB inh: -161; Mdm2-MdmX inh: -2; Gli-Sufu block: -56; 697 NFkB inh: -349; Jurkat NFkB conf: -103; 697 NFkB conf: -363

What do the screens show for `CCOC(=O)c1ccc(NC(=O)Nc2ccon2)cc1`?
Beta apoptosis: 23; Jurkat NFkB inh: 58*; Mdm2-MdmX inh: 53*; Gli-Sufu block: 42; 697 NFkB inh: -7; Jurkat NFkB conf: 34; Mdm2-MdmX conf: 43*; FLuc counter: 115*

How did COc1ccc(-c2nc(-c3cccc(C)c3)nc(N3CCN(C)CC3)c2C#N)cc1 do in these assays?
Beta apoptosis: 3; Jurkat NFkB inh: 51*; Mdm2-MdmX inh: 66*; Gli-Sufu block: 1; 697 NFkB inh: 6; Jurkat NFkB conf: 9; Mdm2-MdmX conf: 74*; FLuc counter: 57*

Results for OCCCNc1ncnc2c1cnn2-c1ccc(Cl)cc1 ?
Beta apoptosis: 2; Jurkat NFkB inh: -153; Mdm2-MdmX inh: -67; Gli-Sufu block: -36; 697 NFkB inh: -135; Jurkat NFkB conf: -102

Results for Cn1nnc(NC(=O)C(c2ccccc2)c2ccccc2)n1 ?
Beta apoptosis: 1; Jurkat NFkB inh: 1; Mdm2-MdmX inh: 5; Gli-Sufu block: 9; 697 NFkB inh: 3

What do the screens show for `Cc1ccc(C(=O)c2cc([N+](=O)[O-])ccc2N2CCCCC2)cc1`?
Beta apoptosis: 10; Jurkat NFkB inh: 56*; Mdm2-MdmX inh: 53*; Gli-Sufu block: 48; 697 NFkB inh: 32; Jurkat NFkB conf: 53*; Mdm2-MdmX conf: 65*; FLuc counter: 96*

What do the screens show for `CN(C)c1ccc(/C=C(\C#N)c2ccccn2)cc1`?
Beta apoptosis: 25; Jurkat NFkB inh: -48; Mdm2-MdmX inh: -6; Gli-Sufu block: -36; 697 NFkB inh: -345; 697 NFkB conf: -389

How did COc1cccc(Cn2c(-c3nonc3N)nc3ccccc32)c1 do in these assays?
Beta apoptosis: 30; Jurkat NFkB inh: 51*; Mdm2-MdmX inh: 54*; Gli-Sufu block: 15; 697 NFkB inh: -19; Jurkat NFkB conf: 34; Mdm2-MdmX conf: 56*; FLuc counter: 70*

How did O=C(NCc1ccccc1Cl)C1CCN(S(=O)(=O)c2ccc(N3CCCC3=O)cc2)CC1 do in these assays?
Beta apoptosis: 0; Jurkat NFkB inh: 5; Mdm2-MdmX inh: 22; Gli-Sufu block: 44; 697 NFkB inh: 15
